Results reported in PubChem BioAssay.
The source made the active and inactive calls.

What was measured:
[1] = compound effects on lung adenocarcinoma cell viability – A549, calcein-AM fluorescence, 48 h, basal, profiling panel (AID 1162); details: higher = more signal
[2] = compound effects on differentiated 3T3-L1 adipocyte viability – cell-based, 3T3-L1 adipocytes, calcein-AM fluorescence, 48 h, basal, profiling panel (AID 1163); details: 3T3-L1 adipocytes viability, higher = more signal
[3] = compound effects on hepatocellular carcinoma cell viability – HepG2, calcein-AM fluorescence, 48 h, basal, profiling panel (AID 1164); details: higher = more signal
[4] = compound effects on multiple myeloma cell viability – MM1S, calcein-AM fluorescence, 48 h, basal, profiling panel (AID 1165); details: higher = more signal;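 note: viability of MM1S multiple myeloma cells under basal unstimulated conditions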
[5] = calcein-AM signal in unstimulated myeloma cells – cell-based, calcein-AM fluorescence, 48 h, PK04 Diversity Set, profiling panel (AID 1166); details: RPMI8226 myeloma viability, higher = more signal;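 note: cells grown under basal conditions without added stimulus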
[6] = JC-1 mitochondrial signal, unstimulated HepG2 cells – cell-based, JC-1 fluorescence, 24 h, 100 nL compound, profiling panel (AID 1167); details: HepG2 mitochondrial potential, higher = more signal
[7] = JC-1 mitochondrial signal, unstimulated adipocytes – cell-based, JC-1 fluorescence, 3T3-L1 adipocytes, 24 h, 100 nL compound, profiling panel (AID 1168); details: JC-1 mitochondrial fluorescence, higher = more signal, called active from +8 up or from −8 down
[8] = JC-1 mitochondrial signal, unstimulated myeloma cells – cell-based, JC-1 fluorescence, RPMI8226, 24 h, 100 nL compound, profiling panel (AID 1169); details: JC-1 mitochondrial potential fluorescence, higher = more signal
[9] = JC-1 mitochondrial signal, unstimulated MM1S myeloma – cell-based, JC-1 fluorescence, 24 h, 100 nL compound, profiling panel (AID 1170); details: MM1S mitochondrial potential, higher = more signal
[10] = resazurin metabolic signal in A549 cells – cell-based, resazurin fluorescence, 24 h, PK04 Diversity Set, profiling panel (AID 1171); details: A549 viability, higher = more signal, called active from +8 up or from −8 down
Note: test concentration not given here.

Row | Compound | z-score [1] | z-score [2] | z-score [3] | z-score [4] | z-score [5] | z-score [6] | z-score [7] | z-score [8] | z-score [9] | z-score [10]
1 | C[C@@]1([C@@H](NC(=O)c2ccccc2)c2ccc(-c3ccccc3)cc2)C[C@H]1C1CCCCC1 | -1.35 | -0.502 | -0.687 | -0.646 | -1.28 | -0.964 | -1.22 (inactive) | 0.318 | -0.308 | -1.2 (inactive)
2 | COc1ccc(CCNC(=O)[C@@H]2c3ccccc3C(=O)N(C3Cc4ccccc4C3)[C@H]2c2ccc(CO)cc2)cc1 | 0.595 | 0.0644 | 0.0079 | -0.532 | -0.0245 | 1.6 | 0.00592 (inactive) | -0.78 | -0.0799 | 1.39 (inactive)
3 | CC(C)N1C(=O)c2ccccc2[C@](C)(C(=O)NCc2ccccc2)[C@@H]1c1ccc(CO)cc1 | 0.82 | 0.48 | -0.699 | -0.656 | -0.0073 | -0.265 | -0.426 (inactive) | -0.833 | -0.472 | -0.0838 (inactive)
4 | COCCCNC(=O)[C@@]1(Cc2ccccc2N=[N+]=[N-])N=C(c2ccc(OCCCO)cc2)O[C@H]1c1ccccc1N=[N+]=[N-] | -1.84 | 0.954 | -1.37 | -1.88 | -3.69 | 1.77 | 0.221 (inactive) | -1.22 | -2.03 | -1.76 (inactive)
5 | C=CCOC(=O)[C@@H]1[C@H]2C(=O)O[C@H](c3ccccc3)[C@H](c3ccccc3)N2[C@H](c2ccc(OCCOC(=O)[C@@H]3C[C@@H]4C(=O)N5CCC[C@H]5C(=O)N4[C@@H]3c3ccc(O)cc3)cc2)[C@@]12C(=O)Nc1ccc(I)cc12 | 1.87 | 1.24 | 0.502 | -0.573 | 0.278 | -1.6 | 0.231 (inactive) | -0.752 | -1.25 | -0.248 (inactive)
6 | CN1C(=O)C2C=CC(C(O)c3ccc(I)cc3)N(N3CCCCC3)C2C1=O (stereo not given) | -0.481 | -0.111 | -0.619 | -3.7 | -0.955 | -0.62 | -0.435 (inactive) | -0.484 | -0.624 | -0.799 (inactive)
7 | COc1ccc(C(=O)Nc2ccc(CN3C(=O)[C@@]4(O[C@@H](CCn5cc([C@H](O)c6ccccc6)nn5)[C@H]([Si](C)(C)c5ccc(OC)cc5)[C@H]4C)c4ccccc43)cc2)cc1 | -0.443 | -0.196 | -4.62 | -2.72 | -3.02 | 1.73 | 1.17 (inactive) | -1.1 | -2.26 | -1.15 (inactive)
8 | CN(C)C(=O)[C@@]1(Cc2ccccc2)N=C(c2ccc(OCCCO)cc2)O[C@H]1c1ccccc1N=[N+]=[N-] | -1.45 | 1.22 | -1.84 | -2.53 | -3.91 | 1.48 | 1.17 (inactive) | -0.981 | -2.53 | -1.63 (inactive)
9 | COCCOC(=O)N1C(=O)[C@@]2(c3cc(C#CC4(O)CCCCCC4)ccc31)[C@H](c1ccc(O)cc1)N1[C@H](c3ccccc3)[C@H](c3ccccc3)OC(=O)[C@H]1[C@@H]2C(=O)Nc1nc2ccccc2s1 | 0.3 | 0.974 | 0.702 | -1.55 | -1.47 | -2.78 | -1.11 (inactive) | -0.876 | 0.18 | -0.006 (inactive)
10 | O=C1c2ccccc2[C@@]2(Cc3ccccc3N(CCN3CCOCC3)C2=O)[C@H](c2ccc(CO)cc2)N1Cc1ccccc1 | 0.668 | -0.238 | 0.402 | 0.0855 | 0.66 | 0.761 | 0.734 (inactive) | -0.605 | -0.253 | -0.273 (inactive)
11 | CCCCCCC#C[Si](O[C@H](c1ccccc1)c1cn([C@H](CO)Cc2ccccc2)nn1)(C(C)C)C(C)C | 1.77 | -0.121 | -0.407 | -0.178 | -0.542 | 0.338 | -0.94 (inactive) | -0.229 | -1.75 | 0.419 (inactive)
12 | CN(C)CCCNC(=O)[C@@]1(C)c2ccccc2C(=O)N(Cc2cc(F)cc(C(F)(F)F)c2)[C@H]1c1ccc(CO)cc1 | 1.04 | -0.0121 | -0.746 | -1.29 | -0.167 | 0.845 | 0.235 (inactive) | 0.521 | -0.496 | 0.896 (inactive)
13 | COC(=O)[C@@]1(Cc2ccc(F)cc2)[C@H]2c3cc(C(=O)N(C)C)n(Cc4nc5ccccc5[nH]4)c3C[C@H]2CN1C(=O)c1ccccc1 | -0.788 | -0.0882 | -0.49 | -1.09 | -0.184 | -0.0736 | -0.156 (inactive) | -0.207 | -2.16 | 0.406 (inactive)
14 | Cc1ccc(S[C@]2(C(=O)NC3CC3)CC(=O)N(C3Cc4ccccc4C3)[C@@H]2c2ccc(CO)cc2)cc1 | 3.2 | 0.785 | 1.51 | 0.498 | 0.244 | 2.78 | 0.569 (inactive) | 0.763 | -0.0488 | -1.23 (inactive)
15 | CCCC[C@H]1OB(O)C[C@H]2C1=C(COc1ccccc1)C[C@H]1C(=O)N(C)C(=O)[C@H]12 | 0.498 | 0.0271 | 0.258 | -1.46 | -0.185 | -1.29 | 0.468 (inactive) | 0.304 | 0.35 | -0.166 (inactive)
